Data from the supplement of paper PMC10849652.
About 8,800 targets were measured; listed, in parts, are those with a hit and a random draw of the rest. About 0.5% of all pairs of compound and target were hits.

Compound: O=C1NC(=O)C(c2cnc3ccccn23)=C1c1cn2c3c(cc(F)cc13)CN(C(=O)N1CCCCC1)CC2
Experiment: log2 fold change, soluble protein after heating vs DMSO (PISA); higher = thermal stabilisation; K562 lysate, 10 uM; active = over 0.2 and 3.5 SD of the protein, either way, in both replicates (recomputed)
Method in brief: (§1)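 Thermal stability, expressed as log-two fold change relative to solvent controls, is given from duplicates. Crude K562 extract in PBS pH 7.4 with 1 mM MgCl2, at 1 mg/mL protein, was treated with 10 μM compound for 30 min and heated in aliquots for 3 min across 48°C-58°C. After pooling, adjustment to 0.5% NP-40 at 4°C and centrifugation at 21,000xg for 90 min, supernatant protein was measured by TMTpro 16plex LC-MS/MS with channel sums equalised.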

Sequence of UniProt Q9UHB7 (Q9UHB7 whole entry, looked up): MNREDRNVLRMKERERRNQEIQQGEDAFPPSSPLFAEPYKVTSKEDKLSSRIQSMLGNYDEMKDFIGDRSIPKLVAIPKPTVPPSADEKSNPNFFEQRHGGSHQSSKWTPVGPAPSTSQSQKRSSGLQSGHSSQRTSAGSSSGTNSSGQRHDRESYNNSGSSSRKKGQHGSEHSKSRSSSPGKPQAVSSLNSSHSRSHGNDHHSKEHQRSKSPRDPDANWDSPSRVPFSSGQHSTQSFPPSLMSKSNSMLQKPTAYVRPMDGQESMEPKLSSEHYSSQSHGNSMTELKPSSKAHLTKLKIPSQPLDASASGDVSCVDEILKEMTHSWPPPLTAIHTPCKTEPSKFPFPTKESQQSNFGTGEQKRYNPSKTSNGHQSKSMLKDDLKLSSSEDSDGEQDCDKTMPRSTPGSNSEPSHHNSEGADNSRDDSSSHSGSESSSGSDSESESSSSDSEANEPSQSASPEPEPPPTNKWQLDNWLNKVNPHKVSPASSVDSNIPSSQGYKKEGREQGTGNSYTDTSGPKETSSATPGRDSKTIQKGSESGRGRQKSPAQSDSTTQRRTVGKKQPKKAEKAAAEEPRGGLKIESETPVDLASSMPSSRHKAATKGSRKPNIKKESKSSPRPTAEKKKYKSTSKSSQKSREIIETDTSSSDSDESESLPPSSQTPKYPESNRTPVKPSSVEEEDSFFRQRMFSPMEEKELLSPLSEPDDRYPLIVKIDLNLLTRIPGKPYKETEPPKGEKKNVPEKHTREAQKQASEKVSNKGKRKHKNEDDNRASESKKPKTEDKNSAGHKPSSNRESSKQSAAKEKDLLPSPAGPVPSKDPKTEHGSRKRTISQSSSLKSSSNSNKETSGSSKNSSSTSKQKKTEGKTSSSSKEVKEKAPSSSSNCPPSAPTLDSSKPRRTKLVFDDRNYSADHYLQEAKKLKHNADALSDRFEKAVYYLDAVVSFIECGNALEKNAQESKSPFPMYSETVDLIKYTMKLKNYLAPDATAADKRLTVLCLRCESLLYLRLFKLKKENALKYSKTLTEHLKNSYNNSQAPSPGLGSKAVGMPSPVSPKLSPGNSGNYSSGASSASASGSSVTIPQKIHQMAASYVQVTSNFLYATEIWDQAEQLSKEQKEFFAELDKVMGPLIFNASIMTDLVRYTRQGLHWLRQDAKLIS
Sequence of UniProt P00352 (P00352 whole entry, looked up): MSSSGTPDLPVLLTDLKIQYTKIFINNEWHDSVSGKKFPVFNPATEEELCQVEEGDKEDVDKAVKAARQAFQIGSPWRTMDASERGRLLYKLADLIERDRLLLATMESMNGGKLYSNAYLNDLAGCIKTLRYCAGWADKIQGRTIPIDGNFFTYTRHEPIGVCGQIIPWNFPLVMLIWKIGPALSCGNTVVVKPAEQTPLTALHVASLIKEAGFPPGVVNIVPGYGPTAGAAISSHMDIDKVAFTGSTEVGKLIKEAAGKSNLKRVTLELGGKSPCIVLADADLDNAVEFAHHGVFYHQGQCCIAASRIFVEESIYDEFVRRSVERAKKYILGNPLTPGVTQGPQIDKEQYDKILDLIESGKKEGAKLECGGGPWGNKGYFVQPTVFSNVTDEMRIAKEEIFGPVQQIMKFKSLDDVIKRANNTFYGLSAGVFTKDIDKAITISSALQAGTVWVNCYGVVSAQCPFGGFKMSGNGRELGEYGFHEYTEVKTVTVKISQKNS
Sequence of UniProt P35611 (P35611 whole entry, looked up): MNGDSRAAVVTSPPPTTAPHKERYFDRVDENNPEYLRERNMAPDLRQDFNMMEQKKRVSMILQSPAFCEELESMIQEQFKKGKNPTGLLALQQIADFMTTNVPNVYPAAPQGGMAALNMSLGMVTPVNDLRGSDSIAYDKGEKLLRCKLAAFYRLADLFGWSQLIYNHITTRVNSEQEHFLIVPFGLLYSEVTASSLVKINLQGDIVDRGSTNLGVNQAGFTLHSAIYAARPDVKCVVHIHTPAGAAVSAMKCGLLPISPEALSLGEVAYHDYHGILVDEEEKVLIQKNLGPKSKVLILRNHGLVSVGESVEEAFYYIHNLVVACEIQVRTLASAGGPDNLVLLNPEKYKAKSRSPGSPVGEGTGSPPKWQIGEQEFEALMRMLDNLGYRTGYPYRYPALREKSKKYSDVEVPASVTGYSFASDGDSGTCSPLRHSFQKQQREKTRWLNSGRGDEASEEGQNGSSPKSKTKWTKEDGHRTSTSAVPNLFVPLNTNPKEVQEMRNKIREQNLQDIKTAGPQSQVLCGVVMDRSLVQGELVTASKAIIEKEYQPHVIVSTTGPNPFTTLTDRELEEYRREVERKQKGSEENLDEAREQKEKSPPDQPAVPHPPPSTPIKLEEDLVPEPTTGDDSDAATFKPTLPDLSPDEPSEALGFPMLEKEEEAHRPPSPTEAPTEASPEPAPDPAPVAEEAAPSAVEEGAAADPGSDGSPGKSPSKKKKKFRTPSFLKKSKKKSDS
Sequence of UniProt P27695 (P27695 whole entry, looked up): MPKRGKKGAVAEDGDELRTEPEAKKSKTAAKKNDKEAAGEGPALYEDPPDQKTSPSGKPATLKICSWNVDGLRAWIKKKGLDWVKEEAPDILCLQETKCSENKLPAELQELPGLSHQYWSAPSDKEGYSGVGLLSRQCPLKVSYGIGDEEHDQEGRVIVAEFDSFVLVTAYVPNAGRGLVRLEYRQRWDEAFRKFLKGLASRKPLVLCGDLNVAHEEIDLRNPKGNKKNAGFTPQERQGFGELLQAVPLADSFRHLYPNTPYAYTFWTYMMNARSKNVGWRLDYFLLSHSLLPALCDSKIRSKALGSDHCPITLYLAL
Sequence of UniProt Q9NXU5 (Q9NXU5 whole entry, looked up): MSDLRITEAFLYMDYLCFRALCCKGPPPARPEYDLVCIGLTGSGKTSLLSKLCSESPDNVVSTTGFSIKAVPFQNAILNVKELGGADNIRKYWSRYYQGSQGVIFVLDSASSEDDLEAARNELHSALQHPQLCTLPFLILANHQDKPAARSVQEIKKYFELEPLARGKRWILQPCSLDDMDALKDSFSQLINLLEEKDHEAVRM
Sequence of UniProt O14617 (O14617 whole entry, looked up): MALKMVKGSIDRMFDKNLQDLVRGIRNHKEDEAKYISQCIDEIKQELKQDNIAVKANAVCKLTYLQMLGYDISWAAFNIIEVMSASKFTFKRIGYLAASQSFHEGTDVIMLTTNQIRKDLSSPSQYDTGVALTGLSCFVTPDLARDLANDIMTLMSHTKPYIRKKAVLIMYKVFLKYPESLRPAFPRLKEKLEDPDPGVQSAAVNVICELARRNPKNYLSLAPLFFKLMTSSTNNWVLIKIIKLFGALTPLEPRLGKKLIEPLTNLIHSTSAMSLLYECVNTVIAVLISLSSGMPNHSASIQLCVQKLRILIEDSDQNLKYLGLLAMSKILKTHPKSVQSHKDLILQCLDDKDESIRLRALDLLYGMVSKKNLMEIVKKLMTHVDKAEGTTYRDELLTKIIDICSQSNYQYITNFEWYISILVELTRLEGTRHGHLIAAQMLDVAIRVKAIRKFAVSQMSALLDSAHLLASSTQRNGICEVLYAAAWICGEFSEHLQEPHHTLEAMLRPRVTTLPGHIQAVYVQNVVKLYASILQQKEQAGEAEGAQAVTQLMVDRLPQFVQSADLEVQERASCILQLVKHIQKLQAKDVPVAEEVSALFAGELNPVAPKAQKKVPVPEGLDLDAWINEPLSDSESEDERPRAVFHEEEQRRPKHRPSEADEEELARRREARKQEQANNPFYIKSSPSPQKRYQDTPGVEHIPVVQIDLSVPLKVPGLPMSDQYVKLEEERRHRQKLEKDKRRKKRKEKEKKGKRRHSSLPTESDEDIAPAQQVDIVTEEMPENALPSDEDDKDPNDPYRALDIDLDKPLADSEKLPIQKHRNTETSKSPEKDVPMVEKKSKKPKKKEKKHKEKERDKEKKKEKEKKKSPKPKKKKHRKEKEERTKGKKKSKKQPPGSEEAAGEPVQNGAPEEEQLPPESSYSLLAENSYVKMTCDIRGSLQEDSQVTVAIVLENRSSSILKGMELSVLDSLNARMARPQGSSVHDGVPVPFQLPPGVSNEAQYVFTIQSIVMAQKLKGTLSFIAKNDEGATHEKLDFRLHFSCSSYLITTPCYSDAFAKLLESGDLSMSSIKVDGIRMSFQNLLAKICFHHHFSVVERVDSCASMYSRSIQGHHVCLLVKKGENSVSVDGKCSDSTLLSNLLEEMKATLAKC
Sequence of UniProt Q6NXE6 (Q6NXE6 whole entry, looked up): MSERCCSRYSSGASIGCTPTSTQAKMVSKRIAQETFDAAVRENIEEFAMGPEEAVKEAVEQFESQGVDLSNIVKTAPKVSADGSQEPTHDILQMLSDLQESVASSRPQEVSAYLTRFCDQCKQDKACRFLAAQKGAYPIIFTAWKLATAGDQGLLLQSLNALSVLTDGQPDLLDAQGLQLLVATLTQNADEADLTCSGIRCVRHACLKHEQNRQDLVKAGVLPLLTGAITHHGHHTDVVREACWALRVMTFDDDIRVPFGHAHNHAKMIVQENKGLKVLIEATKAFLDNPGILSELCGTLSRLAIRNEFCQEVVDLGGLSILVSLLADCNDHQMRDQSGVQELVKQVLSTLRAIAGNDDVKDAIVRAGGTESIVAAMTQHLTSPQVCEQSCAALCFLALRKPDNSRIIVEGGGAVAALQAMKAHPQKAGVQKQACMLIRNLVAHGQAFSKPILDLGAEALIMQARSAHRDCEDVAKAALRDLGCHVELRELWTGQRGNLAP
Sequence of UniProt Q9NXR5 (Q9NXR5 whole entry, looked up): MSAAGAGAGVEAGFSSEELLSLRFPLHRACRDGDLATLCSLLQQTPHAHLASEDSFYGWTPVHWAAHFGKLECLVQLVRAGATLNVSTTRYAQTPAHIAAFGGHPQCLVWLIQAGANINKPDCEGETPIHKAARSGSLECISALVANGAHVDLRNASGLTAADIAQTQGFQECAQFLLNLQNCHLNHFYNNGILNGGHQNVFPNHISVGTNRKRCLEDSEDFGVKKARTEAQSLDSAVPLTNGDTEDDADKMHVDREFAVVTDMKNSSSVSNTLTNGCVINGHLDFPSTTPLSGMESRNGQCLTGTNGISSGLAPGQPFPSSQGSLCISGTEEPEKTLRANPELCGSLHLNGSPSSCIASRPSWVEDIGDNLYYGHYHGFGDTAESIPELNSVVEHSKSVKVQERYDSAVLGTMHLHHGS

log2 fold change, inactive:
ANKRD10 (UniProt Q9NXR5) -0.066
ADD1 isoform 3 (UniProt P35611) -0.022
APEX1 (UniProt P27695) -0.001
ACTG1 (UniProt I3L4N8) 0.082
ALDH1A1 (UniProt P00352) -0.018
ARL15 (UniProt Q9NXU5) -0.029
ARL13B (UniProt Q3SXY8) -0.064
AP3D1 isoform 5 (UniProt O14617) 0.012
AFF4 (UniProt Q9UHB7) -0.031
ACACA isoform 4 (UniProt Q13085) -0.003

Compound: c1cn2cc(-c3ccc4cn[nH]c4c3)nc(Nc3ccc(N4CCOCC4)cc3)c2n1 [entospletinib]
Experiment: as above
Method in brief: as §1

log2 fold change, inactive:
ACAT1 (UniProt P24752) 0.018
AMD1 (UniProt P17707) 0.211
ACLY (UniProt P53396) 0.014
ACOX1 isoform 2 (UniProt Q15067) -0.012
ANAPC7 (UniProt Q9UJX3) 0.046
ARMC6 (UniProt Q6NXE6) 0.011
AKT2 (UniProt P31751) 0.008
ARHGAP21 (UniProt Q5T5U3) -0.104
ARL8A (UniProt Q96BM9) 0.002
ALG13 (UniProt Q9NP73) -0.082
ARHGAP25 isoform 4 (UniProt P42331) 0.009
ABCC5 (UniProt O15440) -0.036
ACACB (UniProt O00763) 0.088
ALG8 (UniProt Q9BVK2) -0.007
ARMCX3 (UniProt Q9UH62) 0.047
ASB6 (UniProt Q9NWX5) 0.074
ABCA3 (UniProt Q99758) 0.28
AK1 (UniProt P00568) 0.022
ADK (UniProt P55263) -0.027
AHCYL1 (UniProt O43865) -0.03
ACIN1 isoform 5 (UniProt Q9UKV3) -0.003
ADD1 isoform 3 (UniProt P35611) -0.014
APEX1 (UniProt P27695) -0.002
ACTG1 (UniProt I3L4N8) 0.098
ALDH1A1 (UniProt P00352) 0.02
ARL15 (UniProt Q9NXU5) 0.014
AP3D1 isoform 5 (UniProt O14617) 0.006
AFF4 (UniProt Q9UHB7) -0.088
ACACA isoform 4 (UniProt Q13085) 0.027
